# Source: PubChem BioAssay (NCATS)
# Records with an inconclusive call do not appear. Calls of active or inactive are those of the source. Calls come from the whole dose curve; as a rule, active = well fitted curve in the direction sought with a large enough effect; inconclusive = small, poorly fitted or top-dose-only effect, or another doubt; inactive = no such curve, though single readings can be large; an effect the other way counts as inactive or inconclusive.
# Target: ATP-dependent DNA helicase Q1 (Homo sapiens) (UniProt P46063)
# Assay: qHTS Validation Assay for Inhibitors of RecQ-Like Dna Helicase 1 (RECQ1) (AID 2353);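 for activity change, negative = inhibition: plate controls were DMSO vehicle for no effect and enzyme-free control for full effect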
# Conditions: recombinant RECQ1 helicase DNA unwinding assay; series mostly up to 25.6 µM; activity change, negative = inhibition: at the top concentration
# Outline: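 RECQ1T1 50 nM; forked duplex (20 bp + 30-nt ss tails) 200 nM, ATP 2 mM final; pH 8.0, 2 mM MgCl2, 2.5 ug/ml poly(dI-dC); 15 min compound preincubation; discontinuous kinetic read over 2 h at RT.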
# Potency is the fitted concentration of half-maximal effect.
# Chain of ATP-dependent DNA helicase Q1 (Homo sapiens) (P46063 whole entry, looked up): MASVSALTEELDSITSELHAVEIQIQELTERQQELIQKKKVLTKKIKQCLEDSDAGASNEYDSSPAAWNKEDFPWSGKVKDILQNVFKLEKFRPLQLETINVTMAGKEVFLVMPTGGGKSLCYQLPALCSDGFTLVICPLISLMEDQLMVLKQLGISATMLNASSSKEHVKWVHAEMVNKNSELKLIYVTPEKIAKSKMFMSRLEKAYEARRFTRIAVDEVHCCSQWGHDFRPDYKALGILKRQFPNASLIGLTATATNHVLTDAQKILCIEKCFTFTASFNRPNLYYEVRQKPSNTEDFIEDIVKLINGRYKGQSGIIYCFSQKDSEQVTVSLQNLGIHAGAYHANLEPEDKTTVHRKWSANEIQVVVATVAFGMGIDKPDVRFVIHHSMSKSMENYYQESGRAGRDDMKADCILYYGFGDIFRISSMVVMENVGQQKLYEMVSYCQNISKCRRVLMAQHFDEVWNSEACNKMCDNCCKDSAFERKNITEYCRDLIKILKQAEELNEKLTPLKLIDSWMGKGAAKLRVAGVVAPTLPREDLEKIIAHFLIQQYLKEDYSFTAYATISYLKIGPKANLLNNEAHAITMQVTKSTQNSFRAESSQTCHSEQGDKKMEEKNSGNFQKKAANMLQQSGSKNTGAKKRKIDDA
Structure (SMILES),"activity change, negative = inhibition",Potency
CCN(CCCl)Cc1ccccc1Br,-4.41% (inactive),–
C=CCN1C[C@@H](C)N([C@H](c2ccc(C(=O)N(CC)CC)cc2)c2cccc(OC)c2)C[C@@H]1C,-1.14% (inactive),–
CC(N)c1cccc(Cl)c1Cl (configuration not stated),-5.41% (inactive),–
CCCn1c(=O)c2[nH]c(C3CCCC3)nc2n(CCCOC(=O)c2ccc(S(=O)(=O)F)cc2)c1=O,3.72% (inactive),–
C=CCN1CC[C@]23c4c5ccc(O)c4O[C@@H]2/C(=N/N=C2\CC[C@@]4(O)C6Cc7ccc(O)c8c7[C@@]4(CCN6CC=C)[C@@H]2O8)CC[C@@]3(O)C1C5,0.892% (inactive),–
COc1ccc2c(c1)/C(=C/c1cnc[nH]1)C(=O)N2,-9.76% (inactive),–
C[N+]1(C)C2CCC1CC(OC(=O)c1c[nH]c3ccccc13)C2 (configuration not stated),-10.8% (inactive),–
NC(N)=Nc1ccc2[nH]c3c(c2c1)C[C@@]1(O)[C@H]2Cc4ccc(O)c5c4[C@@]1(CCN2CC1CC1)[C@H]3O5,1.83% (inactive),–
NC(Cc1cc(O)c(O)cc1O)C(=O)O (configuration not stated),–,1.41 µM (active)
Ic1ccccc1CNC1C2CCN(CC2)C1C(c1ccccc1)c1ccccc1 (configuration not stated),-3.84% (inactive),–
NC(=O)CI,-0.811% (inactive),–
CCS(=O)(=O)Nc1cccc(C(=C2CCCCC2)c2cnc[nH]2)c1,-6.78% (inactive),–
CC(C)(C)c1cc(C=C(C#N)C#N)cc(C(C)(C)C)c1O,-9.98% (inactive),–
CCCCCCCCCCCCCC(=O)O[C@@H]1[C@@H](C)[C@@]2(O)[C@@H](C=C(CO)C[C@@]3(O)C(=O)C(C)=C[C@@H]23)C2C(C)(C)[C@@]21OC(C)=O (some centres not stated),-18.6% (inactive),–
CCCCCCC(C)(C)c1ccc([C@@H]2C[C@H](O)CC[C@H]2CCCO)c(O)c1,-13.8% (inactive),–

# Test system: not listed separately
# Assay: Cytometric Cell-Based qHTS for Inhibitors of the mTORC1 Signaling Pathway in MEF (Tsc2-/-, p53-/-) Cells (AID 2660);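 for activity change, negative = inhibition: Tsc2 and p53 null MEFs carrying empty vector with compound for 24 h; percent of cells above a phospho-rpS6 to PI ratio cutoff in each well; plate controls were DMSO for no effect and rapamycin for full effect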
# Conditions: mTORC1 pathway cytometry; series mostly up to 38.3 µM; activity change, negative = inhibition: at the top concentration
# Outline: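 Readout: Alexa-488 phospho-rpS6 (Ser235/236) intensity divided by PI intensity, thresholded against 7.5 nM rapamycin wells and reported as % positive cells. PI cell count served as the viability measure. Compound exposure was 24 hrs at 37 degree Celsius.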
Structure (SMILES),"activity change, negative = inhibition",Potency
CCN(CCCl)Cc1ccccc1Br,1.41% (inactive),–
C=CCN1C[C@@H](C)N([C@H](c2ccc(C(=O)N(CC)CC)cc2)c2cccc(OC)c2)C[C@@H]1C,8.27% (inactive),–
N#CCCN,4.05% (inactive),–
C[C@@H]1O[C@@H](O[C@H]2C[C@@H](O)[C@]3(CO)[C@@H]4C(CC[C@]3(O)C2)[C@@]2(O)CC[C@H]([C@@H]3COC(=O)C3)[C@@]2(C)C[C@H]4O)[C@H](O)[C@H](O)[C@H]1O (some centres not stated),2.45% (inactive),–
N#C/C(=C/c1ccc(O)c(O)c1)C(N)=S,2.21% (inactive),–
N=C(N)c1ccc(CS(=O)(=O)F)cc1,3.15% (inactive),–
CCCN1CCc2cccc3c2[C@H]1Cc1ccc(O)c(O)c1-3,-0.819% (inactive),–
COc1ccc2c(c1)c(CCN1CCOCC1)c(C)n2C(=O)c1cccc(Cl)c1Cl,-2.22% (inactive),–
CC(=O)c1c(O)c(C)c(O)c(Cc2c(O)c3c(c(C(=O)/C=C/c4ccccc4)c2O)OC(C)(C)C=C3)c1O,3.18% (inactive),–
CC(N)c1cccc(Cl)c1Cl (configuration not stated),5.43% (inactive),–
C=CCN1CCc2cccc3c2[C@H]1Cc1ccc(O)c(O)c1-3,-29.5% (inactive),–
CCN1C[C@@]2(COC)C3[C@@H](OC)C4[C@@H]1C3([C@@H]1C[C@]3(O)[C@H](OC(=O)c5ccccc5)[C@@H]1[C@]4(OC(C)=O)[C@@H](O)[C@@H]3OC)[C@H](OC)C[C@H]2O,2.76% (inactive),–
C[N+]1(C)CCc2cc3c(cc2[C@H]1[C@@H]1OC(=O)c2c1ccc1c2OCO1)OCO3,-2.24% (inactive),–
CCCn1c(=O)c2[nH]c(C3CCCC3)nc2n(CCCOC(=O)c2ccc(S(=O)(=O)F)cc2)c1=O,0.476% (inactive),–
COc1ccc2c(c1O)-c1cccc3c1[C@@H](C2)N(C)CC3,-8% (inactive),–
COc1ccc2c(c1)/C(=C/c1cnc[nH]1)C(=O)N2,–,10.4 µM (active)

Structure (SMILES),"activity change, negative = inhibition",Potency
CCCN1CCC[C@@H](c2cccc(O)c2)C1,10% (inactive),–
CCCC[N+]1(C)C2CC(OC(=O)[C@H](CO)c3ccccc3)CC1C1OC12 (some centres not stated),2.78% (inactive),–
CC(=O)OCC1=C(C(=O)O)N2C(=O)[C@@H](NC(=O)CCC[C@@H](N)C(=O)O)[C@H]2SC1,-4.25% (inactive),–
C[N+]1(C)C2CCC1CC(OC(=O)c1c[nH]c3ccccc13)C2 (configuration not stated),-2.35% (inactive),–
Cc1cc([C@@H]2CCCN2C)on1,3.53% (inactive),–
NC(Cc1cc(O)c(O)cc1O)C(=O)O (configuration not stated),-29.2% (inactive),–
C[C@H](N)Cc1cccc(C(F)(F)F)c1,0.469% (inactive),–
CC(C)(O)[C@@H]1C2OC(=O)[C@@H]1[C@]1(O)C[C@H]3O[C@]34C(=O)O[C@H]2[C@]14C (tested in a mixture with another compound),-0.113% (inactive),–
CC(C)[C@@]1(NC(=O)[C@@H]2C[C@@H]3c4cccc5[nH]cc(c45)C[C@H]3N(C)C2)O[C@@]2(O)[C@@H]3CCCN3C(=O)[C@H](Cc3ccccc3)N2C1=O,4.82% (inactive),–
NC(=O)CI,5.27% (inactive),–
CCS(=O)(=O)Nc1cccc(C(=C2CCCCC2)c2cnc[nH]2)c1,-0.279% (inactive),–
CC(C)(C)c1cc(C=C(C#N)C#N)cc(C(C)(C)C)c1O,-0.45% (inactive),–
C=CCN(C1=NCCN1)c1c(Cl)cccc1Cl,3.53% (inactive),–
CN1CC[C@@]2(C)c3cc(OC(=O)Nc4ccccc4)ccc3N(C)[C@@H]12,-6.03% (inactive),–
CCNC(=O)[C@H]1O[C@@H](n2cnc3c(N)ncnc32)[C@H](O)[C@@H]1O,-2.81% (inactive),–
N[C@@H](Cn1ccc(=O)[nH]c1=O)C(=O)O,0.489% (inactive),–
